Inconclusive results are not listed. A number with no mark means an inactive call. The source made the active and inactive calls. Calls come from the whole dose curve; as a rule, active = well fitted cell-killing curve with a large enough effect in the repeat runs; inconclusive = weak or mixed curves, or effect the other way; inactive = flat fitted curve, though single readings scatter.
Assay: qHTS assay to identify small molecule antagonists of the estrogen receptor alpha (ER-alpha) signaling pathway using the BG1 cell line in the presence of 0.1 nM 17-beta-estradiol - cell viability counter screen (AID 1259241); note: nearly all actives have a fitted effect of over 40% in size
Conditions: VM7Luc4E2 (BG1) viability, CellTiter-Fluor protease, 22 h, 0.1 nM estradiol agonist added; series mostly up to 92.4 µM; activity change, negative = cytotoxicity: at the top concentration
Procedure, shortened: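 In this screen, hormone-deprived VM7Luc4E2 cells were seeded at 4,000 per well, dosed with compound and 0.1 nM estradiol final, and incubated 22 hr at 37C and 5% CO2; fluorogenic live-cell protease signal reported viability.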
% is set by controls: 0 for no effect and ±100 for the full control effect; potency is the fitted concentration of half-maximal effect.

Structure (SMILES)	activity change, negative = cytotoxicity	Potency
C=COCCOCCOC=C	2.26%	
C=C(C)[C@@H]1CC[C@@H](C)C[C@@H]1O	2.36%	
O=C(O)CCNC(=O)c1ccccc1	2.95% [at 42.5 µM]	
CCOC(=O)C(=O)c1csc(NC=O)n1	-0.9% [at 42.5 µM]	
CCC(CO)CO	-0.369%	
Nc1nc(=O)n([C@@H]2O[C@H](CO)[C@@H](O)[C@@H]2F)cc1I	-7.08% [at 42.5 µM]	
COc1ccc(N=Nc2cc(C)c(N=Nc3ccc(S(=O)(=O)O)cc3)cc2OC)cc1		68.6 µM (active)
OC(CCN1CCCCC1)(c1ccccc1)c1ccccc1	-14% [at 42.5 µM]	
Cc1nc(C)nc(N2C[C@@H](C)N(c3ccnc([C@@H](C)O)n3)[C@@H](C)C2)n1	-0.931% [at 42.5 µM]	
COc1ccc(NS(=O)(=O)c2ccc(N)cc2)nn1	13.8% [at 42.5 µM]	
O=C(CN1CCN(Cc2ccc3c(c2)OCO3)CC1)N1c2ccccc2Sc2ccccc21	0.551% [at 42.5 µM]	
NS(=O)(=O)c1ccc(Cl)c(S(N)(=O)=O)c1	7.02% [at 42.5 µM]	
C1=C\CC/C=C\CC/1	7.94%	
CCCCCC1CCCC(=O)O1 (configuration not stated)	7.08%	
C=C(C)C(=O)OC1CC(C)CC(C)(C)C1 (configuration not stated)	11.9%	
C=C[C@@H](C)CCC=C(C)C	6.57%	
CCN(CC)C(=O)C1CN2CCc3cc(OC)c(OC)cc3C2CC1OC(C)=O (configuration not stated)	0.393% [at 42.5 µM]	
O=C(Oc1ccccc1C(=O)O)c1ccccc1O	-1.1% [at 42.5 µM]	
NC(=O)NNC(N)=O	7.69%	

Structure (SMILES)	activity change, negative = cytotoxicity	Potency
C=CCCCCCCCCCCC	0.186% [at 8.39 µM]	
CCCCC(C)C(=O)O (configuration not stated)	-3.79%	
CCCCCCCCCCCCCCCCCCN(C)C	-1.83% [at 42.5 µM]	
COc1cc2c3cc1Oc1cc(ccc1O)C[C@@H]1c4c(cc(OC)c(O)c4Oc4ccc(cc4)C[C@@H]3N(C)CC2)CC[N+]1(C)C	-6.06% [at 42.5 µM]	
O=C(/C=C/c1ccccc1)NCCO	-3.8% [at 42.5 µM]	
CCC(C)(CCC(C)C)C(=O)[O-].CCC(C)(CCC(C)C)C(=O)[O-].[Zn+2] (configuration not stated)	-1.27%	
CCc1nccnc1C	7.08%	
C=CCOc1c(Br)cc(C(C)(C)c2cc(Br)c(OCC=C)c(Br)c2)cc1Br	0.941% [at 42.5 µM]	
SCCSCCS	1.67%	
CN(C)CCCNCCC#N	0.653%	
FC(F)(F)/C(=N\OCC1OCCO1)c1ccc(Cl)cc1	-10.9%	
FC(F)(F)c1ccc(Cl)cc1Cl	0%	
Cc1ccccc1OCC1CO1 (configuration not stated)	-1.67%	
C[C@H](CCC(=O)O)[C@H]1CC[C@H]2[C@@H]3[C@H](O)C[C@@H]4C[C@H](O)CC[C@]4(C)[C@H]3C[C@H](O)[C@]12C	5.91% [at 42.5 µM]	
CCCCCCCC[Si](OCC)(OCC)OCC	3.13%	
CC(C)COC(=O)CC(C(=O)OCC(C)C)S(=O)(=O)O (configuration not stated)	2.17%	
Cc1ncc([N+](=O)[O-])n1CC(O)CCl (configuration not stated)	2.73% [at 42.5 µM]	
CO[Si](CCCCl)(OC)OC	-13.2%	
